PubChem BioAssay (NCATS)
Where “and” joins values, the source holds several entries; their conditions need not be identical. Equal values may be shown once. Inconclusive results are not listed. A call without a number means that no potency is given here. The source holds several records for some structures; these can differ, active in one and inactive in another. Calls of active or inactive are those of the source. Unless noted, calls follow the shape of the dose curve; as a rule, active = well fitted curve in the direction sought with a large enough effect; inconclusive = small, poorly fitted or top-dose-only effect, or another doubt; inactive = no such curve, though single readings can be large; an effect the other way counts as inactive or inconclusive.

Columns and labels:
[1] = qHTS Screen of the MIPE 4.0 Collection Against Ewings Sarcoma (RDES) (AID 1259252); also: nearly all actives have a fitted effect of over 35% in size; also: potency is read from the fitted curve at half-maximal effect
Procedure, shortened: (§1)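 Viability screen: 48 h incubation at 37C, 95% humidity, 5% CO2 with serially titrated compound, followed by CellTiter-Glo readout.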

[2] = qHTS Screen of the MIPE 4.0 Collection Against Ewings Sarcoma (TC71) (AID 1259253); also: nearly all actives have a fitted effect of over 40% in size; also: potency is read from the fitted curve at half-maximal effect
Procedure, shortened: as §1

[3] = qHTS Screen of the MIPE 4.0 Collection Against Ewings Sarcoma (EW8) (AID 1259255); also: nearly all actives have a fitted effect of over 35% in size; also: potency is read from the fitted curve at half-maximal effect
Procedure, shortened: as §1

[4] = qHTS Screen of the MIPE 4.0 Collection Against Ewings Sarcoma (TC32) (AID 1259256); also: nearly all actives have a fitted effect of over 45% in size; also: potency is read from the fitted curve at half-maximal effect
Procedure, shortened: as §1

[5] = qHTS assay to identify small molecule inhibitors of chordoma cells - UCH-1 (AID 1259355); also: nearly all actives have a fitted effect of over 55% in size; also: potency is read from the fitted curve at half-maximal effect; series mostly up to about 46 µM
Procedure, shortened: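 Screening used approved and investigational drugs in 15-point titration against 800 seeded cells per well. A fixed combination of auranofin with camptothecin, doxorubicin, rubitecan and topotecan followed compound addition, and growth was scored by CellTiter-Glo after 48hr.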

[6] = qHTS assay to identify small molecule inhibitors of chordoma cells - UCH-2 (AID 1259356); also: series mostly up to about 46 µM
[7] = P-glycoprotein substrates identified in KB-8-5-11 adenocarcinoma cell line, qHTS therapeutic library screen (AID 1346987); settings: outcome: dose series up to 44.5 µM unless noted; also: nearly all actives have a fitted effect of over 65% in size; also: potency is read from the fitted curve at half-maximal effect
Procedure, shortened: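 In this qHTS, P-gp-rich KB-8-5-11 cells received library compounds across a concentration range. Viability was quantified by luminescence after 72 h at 37 degree C.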

[8] = Natriuretic polypeptide receptor (hNpr1) antagonism - Pilot counterscreen GloSensor control cell line (AID 1347045; calls by dose curve; also: potency is read from the fitted curve at half-maximal effect)
Procedure, shortened: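 HEK293 cGMP-sensor cells; 2% GloSensor reagent 2 h RT; LOPAC compounds in 1:5 titrations 30-50 min; 50 uM SNP 20 min; luminescence pre-read and post-read.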

[9] = molecular target: Atrial natriuretic peptide receptor 1 (Homo sapiens) (UniProt P16066); assay: Natriuretic polypeptide receptor (hNpr1) antagonism - Pilot screen (AID 1347049; calls by dose curve;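 also: agonist-evoked cGMP luminescence read 20 min after hNppA addition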; also: potency is read from the fitted curve at half-maximal effect)
Procedure, shortened: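 cGMP-sensor HEK293/hNpr1 cells, 1500/well, plated overnight at 37C. 2% GloSensor reagent, 2 h RT. Compound (23 nL pin transfer) 30 min RT, baseline luminescence pre-read. 0.1 nM hNppA, 20 min RT, post-read.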

[10] = molecular target: Atrial natriuretic peptide receptor 2 (Homo sapiens) (UniProt P20594); assay: Natriuretic polypeptide receptor (hNpr2) antagonism - Pilot subtype selectivity assay (AID 1347050; calls by dose curve; also: potency is read from the fitted curve at half-maximal effect)
Procedure, shortened: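 Luminescence from a genetically encoded cGMP luciferase biosensor in hNpr2-expressing HEK293 cells is read before and 20 min after adding 1 nM hNppC. Test compounds, in interplate 1:5 titrations, are added 30-50 min ahead of the agonist.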

[11] = NS1 protein of Zika virus - qHTS assay to identify small molecule inhibitors in human HEK 293 cells (AID 1347053); also: nearly all actives have a fitted effect of over 55% in size; also: potency is read from the fitted curve at half-maximal effect
Procedure, shortened: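 Readout was TR-FRET using paired anti-NS1 antibodies after 24 h infection of HEK 293 cells with ZIKV MR766 (MOI = 0.5). Compound preceded virus by 1 h; reduced signal reflects lower NS1 expression.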

[12] = molecular target: T1, Tyrosine-protein phosphatase non-receptor type substrate 1 (Homo sapiens) + Leukocyte surface antigen CD47 (Homo sapiens) (UniProt P78324+Q08722); assay: CD47-SIRPalpha protein protein interaction - LANCE assay qHTS validation (AID 1347057; active = well fitted curve in the direction sought with a large enough effect in the signal ratio, with a control signal flat, not every such curve was filed as active; the % refers to the signal ratio; also: series mostly up to about 38 µM)
Procedure, shortened: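 Inhibition of soluble CD47/SIRPalpha ectodomain association by titrated compounds, measured as 665/615 nm time-resolved FRET ratio after sequential 30 min room-temperature incubations.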

[13] = molecular target: T1, Tyrosine-protein phosphatase non-receptor type substrate 1 (Homo sapiens) + Leukocyte surface antigen CD47 (Homo sapiens); assay: CD47-SIRPalpha protein protein interaction - HTRF assay qHTS validation (AID 1347058; active = well fitted curve in the direction sought with a large enough effect in the signal ratio, not every such curve was filed as active; the % refers to the signal ratio; also: series mostly up to about 38 µM)
Procedure, shortened: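 Soluble extracellular domains (6His-CD47, Avi-tag-biotinylated SIRPalpha) in PBS pH 7.4 with 0.05% IGEPAL CA-630. Compounds were preincubated 30 min at RT with CD47 and anti-His-Eu, then SIRPalpha and SAV-XL665 were added. TR-FRET 665/615 ratio.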

[14] = Identifying Small Molecule Inhibitors of Pancreatic Cancer Stem Cells (SN12C, Adherent) (AID 1259358);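 also: cell survival measured after 48 h of compound exposure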
Procedure, shortened: (§2)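 Monolayer and spheroid cultures are compared. Spheroids form over 14 days in stem cell medium on hydrogel-coated low-attachment plates, then are exposed to compound for 48 h before CellTiter-Glo luminescence.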

[15] = Identifying Small Molecule Inhibitors of Pancreatic Cancer Stem Cells (SN12C, Spheroid) (AID 1259360)
Procedure, shortened: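 Adherent (2D) versus sphere (3D) formats; spheres generated 14 d in SCM beforehand. Compound transferred by pin tool after 4 h, 48 h incubation, CellTiter-Glo endpoint.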

[16] = Identifying Small Molecule Inhibitors of Pancreatic Cancer Stem Cells (A278, Adherent) (AID 1259361);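 also: viability read after 48 h compound exposure; nearly all actives have a fitted effect of over 35% in size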
Procedure, shortened: as §2

[17] = P-glycoprotein substrates identified in KB-3-1 adenocarcinoma cell line, qHTS therapeutic library screen (AID 1346986); settings: outcome: dose series up to 44.5 µM unless noted; also: nearly all actives have a fitted effect of over 60% in size
Procedure, shortened: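 Viability by CellTiter-Glo after 72 h compound exposure at 37 degree C, 5% CO2. Cytotoxic call: curve class -1.1 to -2.4, maximum response >50%, AC50 < 10 uM, compared across KB-3-1 and P-gp-overexpressing KB-8-5-11.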

Atrial natriuretic peptide receptor 2 (Homo sapiens), sequence (P20594 whole entry, looked up): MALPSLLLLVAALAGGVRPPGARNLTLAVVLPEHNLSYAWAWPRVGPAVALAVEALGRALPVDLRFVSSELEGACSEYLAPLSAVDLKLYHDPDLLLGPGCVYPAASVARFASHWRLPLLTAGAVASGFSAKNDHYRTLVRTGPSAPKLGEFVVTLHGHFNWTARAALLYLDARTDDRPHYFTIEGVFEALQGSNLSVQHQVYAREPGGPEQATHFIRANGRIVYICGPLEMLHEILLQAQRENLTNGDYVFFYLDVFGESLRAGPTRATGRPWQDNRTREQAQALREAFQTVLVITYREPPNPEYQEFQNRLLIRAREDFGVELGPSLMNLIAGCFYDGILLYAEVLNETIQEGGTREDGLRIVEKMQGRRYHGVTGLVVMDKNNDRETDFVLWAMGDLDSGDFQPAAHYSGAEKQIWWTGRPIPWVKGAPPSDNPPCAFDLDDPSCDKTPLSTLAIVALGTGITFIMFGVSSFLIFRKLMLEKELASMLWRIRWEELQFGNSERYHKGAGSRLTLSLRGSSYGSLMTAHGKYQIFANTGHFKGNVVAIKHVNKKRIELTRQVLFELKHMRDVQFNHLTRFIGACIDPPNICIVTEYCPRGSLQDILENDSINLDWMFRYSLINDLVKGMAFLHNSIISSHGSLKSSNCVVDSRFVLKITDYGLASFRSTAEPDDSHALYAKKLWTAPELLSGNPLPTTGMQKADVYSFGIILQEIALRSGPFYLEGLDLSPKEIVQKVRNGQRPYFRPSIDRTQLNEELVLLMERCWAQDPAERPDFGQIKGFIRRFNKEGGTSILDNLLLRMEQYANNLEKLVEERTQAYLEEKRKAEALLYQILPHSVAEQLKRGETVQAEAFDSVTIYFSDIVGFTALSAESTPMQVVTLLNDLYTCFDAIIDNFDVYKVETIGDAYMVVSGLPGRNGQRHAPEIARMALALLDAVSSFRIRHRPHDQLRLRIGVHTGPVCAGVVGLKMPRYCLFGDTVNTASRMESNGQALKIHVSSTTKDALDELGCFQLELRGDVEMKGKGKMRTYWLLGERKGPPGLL
Atrial natriuretic peptide receptor 1 (Homo sapiens), sequence (P16066 whole entry, looked up): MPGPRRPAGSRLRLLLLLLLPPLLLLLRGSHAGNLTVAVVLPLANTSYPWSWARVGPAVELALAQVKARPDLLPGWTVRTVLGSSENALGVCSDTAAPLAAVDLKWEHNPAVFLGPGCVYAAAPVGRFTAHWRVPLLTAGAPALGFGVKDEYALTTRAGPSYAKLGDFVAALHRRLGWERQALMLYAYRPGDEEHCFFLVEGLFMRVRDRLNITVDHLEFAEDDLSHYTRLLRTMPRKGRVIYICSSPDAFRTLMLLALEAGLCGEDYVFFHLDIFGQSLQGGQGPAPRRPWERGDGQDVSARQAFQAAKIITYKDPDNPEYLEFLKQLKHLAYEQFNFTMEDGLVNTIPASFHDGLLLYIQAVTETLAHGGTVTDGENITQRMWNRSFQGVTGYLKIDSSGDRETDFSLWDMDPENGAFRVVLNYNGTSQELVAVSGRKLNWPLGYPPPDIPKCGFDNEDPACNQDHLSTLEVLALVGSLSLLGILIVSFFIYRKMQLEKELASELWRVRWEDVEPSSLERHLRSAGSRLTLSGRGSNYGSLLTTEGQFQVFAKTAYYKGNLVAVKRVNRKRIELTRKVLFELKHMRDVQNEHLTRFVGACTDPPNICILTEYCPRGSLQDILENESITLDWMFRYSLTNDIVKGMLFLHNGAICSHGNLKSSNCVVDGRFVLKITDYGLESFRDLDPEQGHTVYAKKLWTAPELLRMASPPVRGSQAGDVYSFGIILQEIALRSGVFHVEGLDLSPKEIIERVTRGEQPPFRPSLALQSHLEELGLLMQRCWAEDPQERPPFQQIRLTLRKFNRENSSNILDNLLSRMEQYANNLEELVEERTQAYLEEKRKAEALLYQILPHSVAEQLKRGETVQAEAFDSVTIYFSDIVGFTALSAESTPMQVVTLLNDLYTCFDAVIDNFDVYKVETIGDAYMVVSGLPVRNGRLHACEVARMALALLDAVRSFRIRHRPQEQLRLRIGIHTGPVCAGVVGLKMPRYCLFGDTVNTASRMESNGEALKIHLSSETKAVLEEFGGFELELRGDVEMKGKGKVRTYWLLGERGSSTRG
T1 sequence (P78324 whole entry, looked up, the tested form may be a part): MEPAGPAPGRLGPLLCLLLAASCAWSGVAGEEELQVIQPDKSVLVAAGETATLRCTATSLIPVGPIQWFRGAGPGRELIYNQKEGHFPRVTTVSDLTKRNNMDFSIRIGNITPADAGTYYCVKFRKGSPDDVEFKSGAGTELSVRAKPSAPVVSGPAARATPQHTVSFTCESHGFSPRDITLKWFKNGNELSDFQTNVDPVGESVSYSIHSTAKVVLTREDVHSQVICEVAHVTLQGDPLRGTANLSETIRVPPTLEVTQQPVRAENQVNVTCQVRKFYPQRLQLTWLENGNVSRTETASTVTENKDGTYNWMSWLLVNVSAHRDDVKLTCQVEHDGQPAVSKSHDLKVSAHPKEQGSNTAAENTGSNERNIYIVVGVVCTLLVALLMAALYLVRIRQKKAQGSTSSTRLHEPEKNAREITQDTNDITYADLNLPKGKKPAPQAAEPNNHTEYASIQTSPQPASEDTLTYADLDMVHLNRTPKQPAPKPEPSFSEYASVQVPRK
T1 sequence (Q08722 whole entry, looked up, the tested form may be a part): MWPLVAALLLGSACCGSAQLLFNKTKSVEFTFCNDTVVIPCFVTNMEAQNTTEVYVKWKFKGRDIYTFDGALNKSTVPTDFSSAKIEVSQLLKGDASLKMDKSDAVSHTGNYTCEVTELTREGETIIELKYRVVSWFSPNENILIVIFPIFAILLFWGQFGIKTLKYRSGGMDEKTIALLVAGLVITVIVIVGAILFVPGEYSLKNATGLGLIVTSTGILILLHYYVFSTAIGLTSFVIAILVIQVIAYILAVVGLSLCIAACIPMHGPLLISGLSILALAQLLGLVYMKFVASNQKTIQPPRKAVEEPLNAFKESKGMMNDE

COc1nc(C)nc(Cl)c1NC1=NCCN1
Potency [1]: inactive | Potency [2]: inactive | Potency [3]: inactive | Potency [4]: inactive | Potency [5]: inactive | outcome [6]: inactive | Potency [7]: inactive | Potency [8]: inactive | Potency [9]: inactive | Potency [10]: inactive | Potency [11]: inactive | outcome [12]: inactive | outcome [13]: inactive

O=C(Nc1ccc([N+](=O)[O-])cc1Cl)c1cc(Cl)ccc1O
Potency [1]: 16.6 µM (active) | Potency [2]: 1.32 µM (active) | Potency [3]: 16.6 µM (active) | Potency [5]: 3.98 µM (active) | Potency [8]: 0.464 µM (active) | Potency [9]: 0.953 µM (active) | Potency [10]: 1.31 µM (active) | Potency [11]: inactive and 1.48 µM (active) | outcome [12]: inactive | outcome [13]: inactive

CN(Cc1cnc2nc(N)nc(N)c2n1)c1ccc(C(=O)N[C@@H](CCC(=O)O)C(=O)O)cc1
Potency [1]: 0.0332 µM (active) | Potency [2]: 0.0148 µM (active) | Potency [3]: 0.0264 µM (active) | Potency [4]: 0.0372 µM (active) | outcome [6]: inactive | Potency [7]: 10.3 nM (active) and 37.2 nM (active) | Potency [9]: inactive | Potency [10]: inactive | Potency [11]: inactive | outcome [12]: inactive

COc1ccc(CCN(C)CCCC(C#N)(c2ccc(OC)c(OC)c2)C(C)C)cc1OC (configuration not stated)
Potency [14]: inactive | outcome [15]: inactive | IC50 (viability decrease) [16]: inactive

Cn1ccc2cc3c(cc21)CCN3C(=O)Nc1cccnc1
Potency [14]: inactive | outcome [15]: inactive | IC50 (viability decrease) [16]: inactive

O=C(C1CCCCC1)N1CC(=O)N2CCc3ccccc3C2C1 (configuration not stated)
Potency [3]: inactive | Potency [5]: inactive | outcome [6]: inactive | Potency [7]: inactive | Potency [8]: inactive | Potency [9]: inactive | Potency [10]: inactive | Potency [11]: inactive | outcome [12]: inactive | outcome [13]: inactive

Clc1ccc(C(c2ccccc2Cl)C(Cl)Cl)cc1 (configuration not stated)
Potency [5]: inactive | outcome [6]: inactive | Potency [9]: inactive | Potency [11]: inactive and 18.7 µM (active) | outcome [12]: inactive

CN1C(C(=O)Nc2ccccn2)=C(O)c2ccccc2S1(=O)=O
Potency [5]: inactive | outcome [6]: inactive | Potency [7]: inactive | Potency [9]: inactive | Potency [10]: inactive | Potency [11]: inactive | outcome [12]: inactive

COc1ccccc1N1CCN(CC(O)COc2cccc3ccccc23)CC1 (configuration not stated)
Potency [2]: 16.6 µM (active) | Potency [3]: inactive | outcome [6]: inactive | Potency [9]: inactive | Potency [11]: inactive | outcome [12]: inactive | outcome [13]: inactive

CN(C)CCC=C1c2ccccc2C=Cc2ccccc21
Potency [2]: 20.9 µM (active) | Potency [3]: 16.6 µM (active) | Potency [4]: 16.6 µM (active) | Potency [5]: inactive | outcome [6]: inactive | Potency [7]: inactive | Potency [10]: 16.5 µM (active) | Potency [11]: inactive | outcome [12]: inactive | outcome [13]: inactive

COc1ccccc1OCCNCC(O)COc1cccc2[nH]c3ccccc3c12 (configuration not stated)
Potency [5]: inactive | outcome [6]: inactive | Potency [7]: inactive | Potency [9]: inactive | Potency [11]: inactive | outcome [12]: inactive | outcome [13]: inactive

Cc1cn([C@H]2C=C[C@@H](CO)O2)c(=O)[nH]c1=O
Potency [2]: inactive | Potency [3]: inactive | Potency [5]: inactive | outcome [6]: inactive | outcome [17]: inactive [at 93.4 µM] | Potency [7]: inactive | Potency [9]: inactive | Potency [10]: inactive | Potency [11]: inactive | outcome [12]: inactive | outcome [13]: inactive

CC(CCc1ccc(O)cc1)NCCc1ccc(O)c(O)c1 (configuration not stated)
Potency [2]: 23.5 µM (active) | Potency [3]: 23.5 µM (active) | outcome [6]: inactive | Potency [9]: inactive | Potency [11]: inactive | outcome [12]: inactive | outcome [13]: inactive

C[C@H]1c2cccc(O)c2C(O)=C2C(=O)[C@]3(O)C(O)=C(C(N)=O)C(=O)[C@@H](N(C)C)[C@@H]3[C@@H](O)[C@@H]21
Potency [5]: inactive | outcome [6]: inactive | Potency [7]: inactive | Potency [9]: inactive | Potency [11]: inactive | outcome [12]: inactive | outcome [13]: inactive

COc1cc2nc(N3CCN(C(=O)c4ccco4)CC3)nc(N)c2cc1OC
Potency [3]: 18.7 µM (active) | Potency [7]: inactive | Potency [9]: inactive | Potency [11]: 9.35 µM (active) | outcome [12]: inactive | outcome [13]: inactive

Cc1cc(C(C)(C)C)c(O)c(C)c1CC1=NCCN1
outcome [6]: inactive | Potency [7]: inactive | Potency [8]: inactive | Potency [9]: inactive | Potency [10]: inactive | Potency [11]: inactive | outcome [12]: inactive | outcome [13]: inactive

Cn1c(=O)c2[nH]cnc2n(C)c1=O
Potency [2]: inactive | Potency [5]: inactive | outcome [6]: inactive | Potency [7]: inactive | Potency [9]: inactive | Potency [10]: inactive | Potency [11]: inactive | outcome [12]: inactive

O=C1Cc2cc(CCN3CCN(c4nsc5ccccc45)CC3)c(Cl)cc2N1
Potency [2]: 23.5 µM (active) | Potency [3]: 23.5 µM (active) | Potency [4]: 23.5 µM (active) | Potency [5]: inactive | outcome [6]: inactive | Potency [7]: inactive | Potency [9]: inactive | Potency [11]: inactive | outcome [12]: inactive | outcome [13]: inactive

CC(C)NCC(O)c1ccc(O)c(O)c1 (configuration not stated)
Potency [2]: 5.9 µM (active) | Potency [3]: 20.9 µM (active) | Potency [5]: inactive | outcome [6]: inactive | Potency [7]: inactive | Potency [9]: inactive | Potency [10]: inactive | Potency [11]: inactive | outcome [12]: inactive | outcome [13]: inactive
